Screening results from PubChem BioAssay.
Rows were chosen to be rich in hits. Some 19% of all compounds tested hit in one or more screens of this group.
KB-3-1 cytotox: qHTS assay for MDR1-selective chemotherapeutics: Primary screen using the parental adenocarcinoma cell KB-3-1; KB-3-1 viability, CellTiter-Glo ATP luminescence, 72 h; Potency, µM (series often up to 46.1 µM), hits mostly cytotoxic; 400,000 compounds, 1.4% hits; AID 1347075, 2019; also: nearly all actives have a fitted effect of over 60% in size
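72 h, 37 °C compound treatment of KB-3-1 parental cells; CellTiter-Glo added, 10 min, luminescence read. Data corrected against DMSO-only plates and normalized before curve fitting.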
HT1080NT lethal: qHTS for induction of synthetic lethality in tumor cells producing 2HG: qHTS for the HT-1080-NT fibrosarcoma cell line; Potency, µM (highest dose often 46.1 µM), hits mostly cytotoxic; 360,000 compounds, 1.6% hits; HT-1080-NT fibrosarcoma viability, CellTiter-Glo ATP luminescence, 48 h;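 also: NT is the 2HG producing partner of a matched IDH1 knockdown line; nearly all actives have a fitted effect of over 55% in size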
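Toxicity toward the 2HG-producing NT line was scored as %Activity, normalised to DMSO and no-cell wells, from CellTiter-Glo luminescence after 48 hours' treatment.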
KB-V1 cytotox: qHTS assay for MDR1-selective chemotherapeutics: Primary screen using the drug-selected MDR subline cells KB-V1; KB-V1 MDR cells viability, CellTiter-Glo, 72 h; Potency, µM (highest dose often 46.1 µM), usual class: cytotoxic; 400,000 compounds, 3.4% hits; AID 1347076, 2019; also: nearly all actives have a fitted effect of over 60% in size
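KB-V1 MDR subline cells in DMEM (phenol-red free, 10% FBS) exposed to compounds in qHTS concentration series for 72 h at 37 degrees C. Viability read by CellTiter-Glo luminescence; concentration-effect curves fitted after normalization and correction.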
TDP1 cell noCPT: qHTS for Inhibitors of human tyrosyl-DNA phosphodiesterase 1 (TDP1): qHTS in cells in absence of CPT; DT40 Tdp1-/- hTDP1 cells, no CPT, ATP luminescence, 48 h; Potency, µM (titrated, usually from 46.2 µM), most hits filed as inhibitors; 420,000 compounds, 15% hits; AID 686978, 2013; also: nearly all actives have a fitted effect of over 55% in size
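Growth of hTDP1-complemented DT40 Tdp1-knockout cells is measured by ATP luminescence after at least 48 hr compound exposure at 37 °C, with DMSO substituting for the 20 nM CPT used in the parallel screen.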
TDP1 cell CPT: qHTS for Inhibitors of human tyrosyl-DNA phosphodiesterase 1 (TDP1): qHTS in cells in presence of CPT; 420,000 compounds, 12% hits; AID 686979, 2013; chicken DT40 Tdp1-/-;hTDP1 cells + 20 nM CPT, ATP luminescence, 48 h; Potency, µM (highest dose often 46.2 µM), most hits filed as inhibitors; also: nearly all actives have a fitted effect of over 55% in size
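Chicken DT40 Tdp1-/- cells stably complemented with human TDP1 were seeded at 400 cells/well in medium containing 20 nM camptothecin, exposed to pin-transferred compounds, and grown at 37 °C for at least 48 hr. Viability was read as ATP luminescence.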
HT1080 IDH1KD tx: qHTS for induction of synthetic lethality in tumor cells producing 2HG: qHTS for the HT-1080-IDH1KD cell line; HT-1080 IDH1 knockdown viability, ATP luminescence, 48 h; Potency, µM (highest dose often 46.1 µM), usual class: cytotoxic; 360,000 compounds, 2% hits
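HT-1080-IDH1KD cells (IDH1 knocked down), 750/well in RPMI with 5% FBS, treated with compound 48 h at 37 degrees C. Viability by CellTiter-Glo luminescence, normalised to DMSO and no-cell wells; concentration-response curves classed.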
Numbers stand for hits. Calls follow the shape of the dose curve; as a rule, active = well fitted curve in the direction sought with a large enough effect; inconclusive = small, poorly fitted or top-dose-only effect, or another doubt; inactive = no such curve, though single readings can be large; an effect the other way counts as inactive or inconclusive.

For COc1cc(Cn2c3ccc(NC(=O)CC(C)(C)C)cc3c(=O)n2C)ccc1F the results were KB-3-1 cytotox inactive, HT1080NT lethal inactive, KB-V1 cytotox inactive, TDP1 cell noCPT inconclusive, TDP1 cell CPT inconclusive and HT1080 IDH1KD tx inactive.
Screening CC(Nc1cccc([N+](=O)[O-])c1)C(=O)Nc1ccc(S(=O)(=O)N2CCCC2)cc1 (centres undefined) returned KB-3-1 cytotox inactive, HT1080NT lethal inactive, KB-V1 cytotox inconclusive, TDP1 cell noCPT 15µM, TDP1 cell CPT 15µM and HT1080 IDH1KD tx inactive.
`COc1ccc(OC)c(-c2csc(NC(=O)C3=COCCO3)n2)c1` gave KB-3-1 cytotox inactive, HT1080NT lethal inactive, KB-V1 cytotox inactive, TDP1 cell noCPT 18µM, TDP1 cell CPT 16µM and HT1080 IDH1KD tx inactive.
CN(C)C(=O)c1cnc(Sc2ncc(C(F)(F)F)cc2Cl)n1C was read as KB-3-1 cytotox inactive, HT1080NT lethal inactive, KB-V1 cytotox inactive, TDP1 cell noCPT 8.2µM, TDP1 cell CPT 8.2µM and HT1080 IDH1KD tx inactive.
Cc1ccc(-c2csc(NC(=O)C3=COCCO3)n2)cc1 was read as KB-3-1 cytotox inactive, HT1080NT lethal inactive, KB-V1 cytotox inactive, TDP1 cell noCPT inconclusive, TDP1 cell CPT inconclusive and HT1080 IDH1KD tx inactive.
Screening Cc1c(Cl)ccc2c1NC(=O)[C@]21N[C@@H](Cc2ccccc2)[C@H]2C(=O)N(c3ccc(F)cc3)C(=O)[C@H]21 returned KB-3-1 cytotox inconclusive, HT1080NT lethal inactive, KB-V1 cytotox 9.2µM, TDP1 cell noCPT inconclusive, TDP1 cell CPT inconclusive and HT1080 IDH1KD tx inconclusive.
`COCCN1C(=O)CN(S(C)(=O)=O)CC1(C)C(=O)NC(C)C` (centres undefined) gave KB-3-1 cytotox inactive, HT1080NT lethal inactive, KB-V1 cytotox inactive, TDP1 cell noCPT inactive, TDP1 cell CPT inactive and HT1080 IDH1KD tx inactive.
O=C(c1ccccc1)N1N=C(c2ccco2)CC1c1cccs1 (centres undefined) was read as KB-3-1 cytotox inactive, HT1080NT lethal inactive, KB-V1 cytotox inactive, TDP1 cell noCPT 20.6µM, TDP1 cell CPT inconclusive and HT1080 IDH1KD tx inactive.
`Cc1cc2c(c(-c3cnccn3)c1)OC(CNC(=O)c1cc(Cl)ccc1F)C2` (centres undefined) gave TDP1 cell noCPT inactive and TDP1 cell CPT inactive.
For COc1ccc(NC(=O)c2sc3nc4n(c(=O)c3c2C)CCC4)cc1Cl the results were KB-3-1 cytotox inactive, KB-V1 cytotox inactive, TDP1 cell noCPT inactive and TDP1 cell CPT inactive.
For Cc1cc(C)c(Cn2c(C)c(CNCCCc3ccccc3)c(C(=O)O)c2C)c(C)c1 the results were KB-3-1 cytotox inactive, KB-V1 cytotox inconclusive, TDP1 cell noCPT 23.1µM and TDP1 cell CPT inconclusive.
Screening Cc1ccc(C(=O)N/C(=C/c2cccs2)C(=O)N2CCCCCC2)cc1 returned KB-3-1 cytotox inactive, HT1080NT lethal inactive, KB-V1 cytotox inactive, TDP1 cell noCPT inactive, TDP1 cell CPT inactive and HT1080 IDH1KD tx inactive.
Cc1cc(C(=O)N(C)CC(=O)Nc2ccc(Cl)c(C(F)(F)F)c2)no1 was read as KB-3-1 cytotox inactive, HT1080NT lethal inactive, KB-V1 cytotox inconclusive, TDP1 cell noCPT 16.4µM, TDP1 cell CPT inactive and HT1080 IDH1KD tx inactive.
